From PubChem BioAssay AID1476 (National Center for Advancing Translational Sciences (NCATS), 2009)
The whole screen tested about 200,000 compounds, of which about 4,500 (2.2%) were called active. Inconclusive results (about 12%) are left out. The sample as a whole holds a higher share of actives than the screen did. A number with no mark means an inactive call. The call rests on the fitted dose curve; in most records, active means well fitted inhibition curve with a large enough effect; inconclusive means small, poorly fitted or top-dose-only effect, or effect the other way; inactive means flat fitted curve, though single readings scatter.
Further: nearly all actives have a fitted effect of over 40% in size.
Potency means the concentration at half of the fitted maximal effect.
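Wherever max response, negative = inhibition is given: plate controls were enzyme without inhibitor for no effect and buffer without enzyme for full effect.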

What follows are compounds tested against Cruzipain (Trypanosoma cruzi) (UniProt P25779) (assay: qHTS Assay for Promiscuous and Specific Inhibitors of Cruzain (without detergent)). Conditions: purified cruzain, Z-FR-AMC fluorescence, no detergent.
Cruzipain (Trypanosoma cruzi), sequence (P25779 123-467 limits assumed): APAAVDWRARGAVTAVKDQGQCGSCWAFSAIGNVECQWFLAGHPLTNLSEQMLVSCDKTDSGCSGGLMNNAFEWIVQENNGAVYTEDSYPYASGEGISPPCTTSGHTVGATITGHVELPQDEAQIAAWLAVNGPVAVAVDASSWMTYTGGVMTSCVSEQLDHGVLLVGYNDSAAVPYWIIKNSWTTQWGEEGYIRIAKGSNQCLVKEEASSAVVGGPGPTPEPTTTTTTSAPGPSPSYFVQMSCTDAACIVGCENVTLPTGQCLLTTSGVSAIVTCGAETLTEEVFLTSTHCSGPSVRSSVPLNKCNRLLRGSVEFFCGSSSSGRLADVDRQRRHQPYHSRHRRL
In short: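 Detergent-free condition (0.00005% Triton X-100) in acetate buffer pH 5.5 with DTT. 1.5 nM enzyme and compound were pre-mixed 15 min, then 2 uM Z-FR-AMC substrate added; reaction progress from fluorescence change between first and third reads (60 s).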
`COc1cc2c(cc1O)C(SC)=NC(C)(C)C2` showed a max response, negative = inhibition of -12.8%. For `Cc1ccc(-n2ncc3c(=O)n(Cc4cccc(C(F)(F)F)c4)cnc32)cc1C`, the max response, negative = inhibition was 6.16%. `COc1ccc(NC(=O)Cn2c(=O)n(CCC(C)C)c(=O)c3cccnc32)cc1Cl` gave a max response, negative = inhibition of -5%. For `CCC(=O)N1CCc2cc(CNS(=O)(=O)c3ccc(Br)s3)ccc21`, the max response, negative = inhibition was -2.98%. `FC(F)(F)c1cc(-c2cccs2)nc(NCc2ccco2)n1` was tested, and the max response, negative = inhibition was -1.04%. `CC1=C(c2ccc(F)cc2)S(=O)(=O)N=C1N1CCC(C(=O)NCCc2ccccc2C)CC1` was tested, and the max response, negative = inhibition was -2.21%. In the case of `CC(=O)Nc1ccc(NC(=O)c2cc3sccc3n2Cc2ccc(F)cc2)cc1`, the max response, negative = inhibition is reported as 23.5%. `CCCn1c2ccccc2c2cnn(CC(=O)N3CCCC(C(=O)OCC)C3)c(=O)c21` (stereo not given) showed a max response, negative = inhibition of -0.857%. Work on `COc1ccc(-c2nnc(SC(C)C#N)o2)cc1` (stereo not given) yielded a max response, negative = inhibition of 2.59%. For `COc1ccc(C2CC(c3ccccc3)=NN2C(=O)CSc2nccc(=O)[nH]2)cc1` (stereo not given), the max response, negative = inhibition was -19%. For `COc1ccc(Nc2ncc3c(n2)CCN(C(=O)OC(C)(C)C)C3)cc1`, the max response, negative = inhibition was -2.11%. `CC(C)(C)n1nnnc1C(c1ccc(Cl)cc1)N1CCSCC1` (stereo not given) was tested, and the max response, negative = inhibition was -17.6%. `CN(C)c1ccc(-n2cccc2/C=C2/SC(=Nc3ccc(F)cc3)NC2=O)cc1` was tested, and the Potency was 10 µM (active). `c1ccc2c(c1)-c1ccccc1C2N1CC2CCC(CC2)C1` was tested, and the max response, negative = inhibition was 1.3%. In the case of `COc1ccc(-c2nnc(SC(=O)N3c4ccccc4Sc4ccccc43)o2)cc1`, the Potency is reported as 31.6 µM (active). For `Cc1noc(/C=C/N(C)C)c1S(=O)(=O)N1CCCC(C(=O)NCc2ccco2)C1` (stereo not given), the max response, negative = inhibition was 14.2%. `CCOc1ccc(C2C(C(=O)Nc3ccc(Cl)cc3)=C(C)Nc3nc(C(F)(F)F)nn32)cc1` (stereo not given) gave a max response, negative = inhibition of 3.69%. `CCc1ccc(NC(=O)CN2CCSc3ccc(S(=O)(=O)N4CCCC4)cc32)cc1` gave a max response, negative = inhibition of -26.3%. `COc1ccc(NC(=O)CNC(=O)Cn2ccc3ccccc3c2=O)c(OC)c1` was tested, and the max response, negative = inhibition was 10.4%. `O=C(NCCc1csc(-c2ccc(C(F)(F)F)cc2)n1)C(=O)Nc1ccc(F)c(Cl)c1` showed a max response, negative = inhibition of -2.67%. `Cc1nnc(SCC(=O)N2c3ccccc3C(C)(c3ccc(Cl)cc3)CC2(C)C)s1` (stereo not given) was tested, and the max response, negative = inhibition was -0.125%. For `Cc1ccc(OCCCC(=O)Nc2ccc(N3CCOCC3)cc2)cc1`, the max response, negative = inhibition was -0.526%. Work on `CC(C)CN(C(=O)c1cccc(S(=O)(=O)N2CCCCC2)c1)C1CCS(=O)(=O)C1` (stereo not given) yielded a max response, negative = inhibition of 5.95%. With `COc1ccc(NC(=O)c2ccc3oc(=O)c(S(=O)(=O)c4ccc(F)cc4)cc3c2)c(OC)c1` the max response, negative = inhibition was -3.78%. `CC(=O)Nc1ccc(S(=O)(=O)N2CCN(c3ccccc3)CC2)cc1` gave a max response, negative = inhibition of 4.93%. Work on `CCc1ccc(S(=O)(=O)c2nnn3c2nc(NCc2ccccc2OC)c2cc(Cl)ccc23)cc1` yielded a max response, negative = inhibition of -14.3%. In the case of `CCOc1cccc(C(=O)Nc2nnc(-c3cccs3)s2)c1`, the Potency is reported as 15.8 µM (active). `O=c1cnc2cnc(Nc3ccccc3)nc2n1Cc1ccc(F)cc1` was tested, and the Potency was 20 µM (active). For `COc1ccc(OCC(=O)OCC(=O)Nc2ccc(S(=O)(=O)N3CCCCC3)cc2)cc1`, the max response, negative = inhibition was 6.2%. With `Cc1ccc(-n2ncc(C(=O)N(C)Cc3ccccc3)c2-n2cccc2)cc1` the max response, negative = inhibition was 19.8%. `COC(=O)CN(C(=S)Nc1ccc(Cl)cc1)C1CC(=O)N(c2ccc(OC)cc2)C1=O` (stereo not given) showed a max response, negative = inhibition of -5.17%. With `COc1ccccc1OCCNc1cc(N2CCOCC2)ccc1[N+](=O)[O-]` the max response, negative = inhibition was 26.2%. `CCN(CCCNC(=O)c1cc2cc3cc(OC)ccc3nc2s1)c1ccccc1` was tested, and the max response, negative = inhibition was 0.913%. `O=C1CN(c2nc(-c3ccccc3)c3cc(Br)ccc3n2)c2ccccc2N1` was tested, and the Potency was 12.6 µM (active). `Cc1cnc(C(=O)OCC(=O)Nc2ccc(Cl)cc2Cl)cn1` showed a max response, negative = inhibition of -17.8%. With `Cc1ccc(C(=O)COC(=O)C(Cc2c[nH]c3ccccc23)NC(=O)c2ccc(Br)cc2)cc1` (stereo not given) the Potency was 12.6 µM (active). Compound `CCOC(=O)c1ccccc1NC(=O)CCc1c(C)nc2c(c1C)c(=O)n(C)c(=O)n2C` has a max response, negative = inhibition of -1.55%. Work on `COc1ccc(C2CC(=O)n3c(nc4ccccc43)S2)cc1OC` (stereo not given) yielded a max response, negative = inhibition of 0.892%. For `COc1ccc(S(=O)(=O)c2c(Nc3cccc(Cl)c3)sc(C(=O)c3ccccc3)c2N)cc1`, the Potency was 3.98 µM (active). With `O=C(Nc1nncs1)c1cccc(S(=O)(=O)N2CCCCC2)c1` the max response, negative = inhibition was 0.0572%. `CSc1ccc(C2C(C(=O)Nc3ccccc3)=C(C)Nc3nc4ccccc4n32)cc1` (stereo not given) was tested, and the max response, negative = inhibition was -7.45%. `CC(C)C12CN3CC(C(C)C)(CN(C1)C3c1ccc(OCc3ccccc3)cc1)C2=O` (stereo not given) was tested, and the max response, negative = inhibition was 10.1%. `O=C(COc1ccc2ccccc2c1)N1CCN(C(=O)c2cccs2)CC1` showed a max response, negative = inhibition of 12.1%. `C[C@@H]1C(c2ccc(F)cc2)=NN(c2ccc(Br)cc2)[C@H]1C(=O)N1CCOC1=O` was tested, and the Potency was 22.4 µM (active). In the case of `CCC(=O)N1CCc2cc(Br)cc(S(=O)(=O)Nc3ccc(C)cc3C)c21`, the max response, negative = inhibition is reported as -1.34%. In the case of `O=C(Cn1cnc2c(nnn2Cc2ccc(F)cc2)c1=O)NCc1ccc2c(c1)OCO2`, the max response, negative = inhibition is reported as -6.08%. Compound `CC(=O)N1CCCc2cc(S(=O)(=O)N3CCC(C(=O)NC4CCCCC4)CC3)ccc21` has a max response, negative = inhibition of 8.72%. `Cc1ccccc1CNC(=O)C1CCCN(S(=O)(=O)N(C)c2ccc(F)cc2)C1` (stereo not given) was tested, and the max response, negative = inhibition was 7.13%. `CCC(CC)c1nn2cc(-c3ccccc3)nc2s1` was tested, and the max response, negative = inhibition was -2.39%. For `CCSc1nnc2c(n1)OC(c1ccc(OCC(=O)O)cc1)Nc1ccccc1-2` (stereo not given), the max response, negative = inhibition was -6.38%. With `COc1ccc(-c2nc(C)c(CCNC(=O)c3ccc(C(F)(F)F)cc3)s2)cc1OC` the max response, negative = inhibition was 17.5%. With `Cc1ccc(S(=O)(=O)c2c(COC(=O)c3cccc(Cl)c3)c(-c3ccccc3)nn2C)cc1` the Potency was 25.1 µM (active). `Cc1ccc2nc(COc3cccc(NC(=O)c4ccccc4Cl)c3)cc(=O)n2c1` gave a max response, negative = inhibition of -3.57%. In the case of `O=C(Nc1ccc(Cl)c(Cl)c1)N1CC=C(c2ccccc2)CC1`, the Potency is reported as 31.6 µM (active). In the case of `COc1ccccc1N1CCN(C(=O)Cn2nnc(-c3cccs3)n2)CC1`, the max response, negative = inhibition is reported as -5.5%. `Cc1nn(C)cc1C(=O)NNC(=S)Nc1ccc(Cl)cc1` was tested, and the max response, negative = inhibition was -0.36%. With `O=c1[nH]c2cc(Br)ccc2n2cccc12` the max response, negative = inhibition was 11.1%. In the case of `Cc1ccc(C)c(NC(=O)Cn2ccn(-c3ccc(F)cc3)c(=O)c2=O)c1`, the max response, negative = inhibition is reported as -16.8%. Compound `Cc1cccc(-n2c(SCC(N)=O)nc3c(oc4ccccc43)c2=O)c1` has a max response, negative = inhibition of -3.27%. `CCOc1ccc2nc(Cl)c(C3CC(c4ccccc4)=NN3C(=O)c3cccs3)cc2c1` (stereo not given) was tested, and the Potency was 7.94 µM (active). With `C/C(=C\c1ccco1)C1Nc2cccc3cccc(c23)N1` the Potency was 3.16 µM (active). Work on `Cc1ccc(NC(=O)c2ccc3[nH]c(C)cc(=O)c3c2)c(C)c1` yielded a max response, negative = inhibition of -6.14%. `O=C(CN1CCN(c2ccc(Cl)cc2)CC1)N1CCCC1` gave a max response, negative = inhibition of -5.28%. With `CCOc1ccc(S(=O)(=O)c2cn(Cc3ccc(OC)cc3)c3ccc(F)cc3c2=O)cc1` the max response, negative = inhibition was 0.948%. `CCOc1ccc(NC(=O)c2c(NC(=O)Cc3ccccc3)sc3c2CCC(C)C3)cc1` (stereo not given) showed a max response, negative = inhibition of 1.97%. For `Cc1ccc(CNC(=O)CSc2c(C)cnc3c2c(=O)n(C)c(=O)n3C)cc1`, the max response, negative = inhibition was -5.95%. In the case of `CCOC(=O)c1c(NC(=S)NC(=O)/C=C/c2cccs2)sc(C)c1C`, the Potency is reported as 10 µM (active). In the case of `NS(=O)(=O)c1ccc(N=Cc2ccc(Br)s2)cc1`, the max response, negative = inhibition is reported as -5.17%. With `COc1ccc(CCC(=O)NCCc2csc(-c3ccc(Cl)cc3)n2)cc1` the max response, negative = inhibition was 28.2%. `CCOC(=O)c1c(C)oc2nc(C)nc(N(CC(C)C)CC(C)C)c12` gave a max response, negative = inhibition of -3.29%. `COc1cc(OC)c(NC(=O)c2c3c(nn2C)-c2ccccc2SC3)cc1Cl` was tested, and the max response, negative = inhibition was -6.8%. Work on `COc1ccccc1CC(=O)Nc1ccc([N+](=O)[O-])cc1OC` yielded a max response, negative = inhibition of -6.07%. For `Cc1cc(-c2csc(N)n2)c(C)n1-c1ccccc1`, the Potency was 25.1 µM (active). Work on `O=C(Nc1cccc(F)c1)c1ccc(S(=O)(=O)N2CCCC2)cc1` yielded a max response, negative = inhibition of 6.1%. In the case of `CCc1cc(C(N)=O)c(NC(=O)c2ccc(OC)cc2)s1`, the max response, negative = inhibition is reported as -3.04%. For `Cc1cc(C(=O)CSc2nc(N)cc(=O)[nH]2)c(C)n1CCc1ccc(Cl)cc1`, the Potency was 12.6 µM (active). In the case of `Cn1c(=O)n(C)c2cc(NS(=O)(=O)c3ccc(F)cc3)ccc21`, the max response, negative = inhibition is reported as -10.1%. Work on `Cc1ccc(NC(=S)NC2CCCC2)cc1` yielded a max response, negative = inhibition of -5.53%. For `COc1ccccc1NC(=O)c1oc2ccccc2c1NC(=O)C(C)C`, the max response, negative = inhibition was -10.9%. `COc1ccc(NC(=O)CCNS(=O)(=O)c2ccc3c(c2)CCCC(=O)N3)cc1Cl` gave a max response, negative = inhibition of -2.51%. In the case of `CN(Cc1ccccc1)C(=O)c1cn(C)c2ccc(S(=O)(=O)N3CCCCC3)cc2c1=O`, the max response, negative = inhibition is reported as -10.3%. Compound `Cc1ccc2nc(CNC(=O)c3ccccc3)[nH]c2c1` has a max response, negative = inhibition of 6.98%. Compound `CCOc1ccccc1Nc1nnc(SCc2ccc(C(=O)OC)o2)s1` has a max response, negative = inhibition of 2.33%. `CC1CCN(c2nc3ccc(C(=O)N4CCN(c5ccccc5)CC4)cc3s2)CC1` showed a max response, negative = inhibition of -2.72%. For `CC1Cc2ccccc2N1C(=O)c1cc2sccc2n1Cc1ccccc1` (stereo not given), the Potency was 25.1 µM (active). `CCCC12CN3CC(CCC)(CN(C1)C3c1c[nH]c3ccc(OC)cc13)C2=O` (stereo not given) gave a max response, negative = inhibition of 15.7%. In the case of `O=C(CN(c1ccc2c(c1)OCCO2)S(=O)(=O)c1ccccc1)Nc1ccc2c(c1)OCO2`, the Potency is reported as 12.6 µM (active). `O=C(c1ccccc1)N1CCN(c2ccc([N+](=O)[O-])c(NCc3ccco3)c2)CC1` showed a max response, negative = inhibition of -12.2%. In the case of `CCOC(=O)c1sc(=S)n2c1[nH]c(=O)c1ccc(C(=O)OC)cc12`, the Potency is reported as 25.1 µM (active). Compound `CCOC(=O)c1cc2sccc2n1Cc1ccc(C#N)cc1` has a max response, negative = inhibition of -11.1%. `CNc1nc(-c2ccccc2OC)nc2ccccc12` gave a max response, negative = inhibition of -18.4%. With `CCOc1ccc(NC(=O)c2ncoc2-c2ccco2)cc1` the max response, negative = inhibition was -16.9%. `OCCNc1nc2ccccc2[nH]1` gave a max response, negative = inhibition of -0.339%. With `Cc1ccc(N/C=C/C(=O)c2ccccc2)cc1C` the max response, negative = inhibition was -22.6%. With `O=C(N/N=C/c1cc([N+](=O)[O-])ccc1O)/C(=C\c1cccs1)NC(=O)c1ccccc1` the Potency was 20 µM (active).
